Data on five compounds can be found in PubChem BioAssay (NCATS).

Records with an inconclusive call do not appear. Values without a mark were called inactive. Active and inactive are the calls of the source. The call rests on the fitted dose curve; in most records, active means well fitted cell-killing curve with a large enough effect; inconclusive means small, poorly fitted or top-dose-only effect, or effect the other way; inactive means no such curve, though single readings can be large or run the other way.
Potency means the concentration at half of the fitted maximal effect.

This test can be described thus: Viability qHTS for spleen associated tyrosine kinase inhibitor (SYKi) drug resistant MV4-11 cells (AID 1963824). Further: nearly all actives have a fitted effect of over 35% in size. As to conditions: SYKi-resistant MV4-11 viability, CellTiter-Glo, 72 h; series mostly up to 45 µM; viability, % of control: at the top concentration. The gist of the method: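 SYK inhibitor-resistant MV4-11 AML cells, 500 per well, added to predispensed compounds and incubated 72 hr at 37 C, 5% CO2. Viability measured by CellTiter-Glo luminescence after 10 min at room temperature.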
(Quantitative high-throughput screening tests each substance at several concentrations.)
Turning to `Sc1ccccc1Cl`, the “viability, % of control” value was 100%.

As for `CC(=O)O[C@H]1C[C@@H](C)O[C@H]2O[C@@H]3CC4CC[C@@H]5C(CC[C@]6(C)[C@@H](C7=CC(=O)OC7)CC[C@]56O)[C@@]4(C=O)C[C@H]3O[C@]21O` (stereo not given in full), the Potency was 48.5 nM (active).

Regarding `C/C=C(\C)C(=O)O[C@H]1[C@H](OC(C)=O)[C@]2(CO)[C@H](O)[C@H](O)[C@]3(C)C(=CCC4[C@@]5(C)CC[C@H](O[C@@H]6O[C@H](C(=O)O)[C@@H](O)[C@H](O[C@@H]7OC[C@H](O)[C@H](O[C@@H]8OC[C@H](O)[C@H](O)[C@H]8O)[C@H]7O)[C@H]6O[C@@H]6O[C@H](CO)[C@@H](O)[C@H](O)[C@H]6O)C(C)(C)C5CC[C@]43C)[C@@H]2CC1(C)C` (stereo not given in full), the viability, % of control is 68.2% [at 9.25 µM].

For `O=C(C[C@@H]1NCCC[C@H]1O)Cn1cnc2ccccc2c1=O`, the Potency was 231 nM (active).

With `CC1=CC2(O)/C=C/C(C)(O)C(O)C(O)/C=C/C(=O)OC23C(=O)NC(CC(C)C)C3C1C` (stereo not given), the “viability, % of control” value was 83% [at 17.3 µM].
